# Laboratory results published in PubChem BioAssay (NCATS).
# Where “and” joins values, the source holds several entries; their conditions need not be identical. Equal values may be shown once. Inconclusive results are not listed. Where a structure was tested more than once in an assay, its records may differ in their call. A number with no mark means an inactive call. Calls of active or inactive are those of the source. Calls come from the whole dose curve; as a rule, active = well fitted inhibition curve with a large enough effect; inconclusive = small, poorly fitted or top-dose-only effect; inactive = flat fitted curve, though single readings scatter.
# Assays:
# [1] = tested on: CRL-7250; assay: Cytotoxic Profiling of Annotated Libraries Using Quantitative High-Throughput Screening (AID 1296008); conditions: Five cell lines viability, CellTiter-Glo ATP luminescence, 48-72 h; max response: active compounds read low; note: potency is the fitted concentration of half-maximal effect; for max response: % is set by controls: 0 for no effect and ±100 for the full control effect
# Procedure, shortened: (§1)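 Compounds were pin-transferred onto cells and incubated 48 or 72 hr at 37 degree Celsius, 95% humidity. CellTiter-Glo was added, plates sat 10 min at room temperature, then ATP-coupled luminescence was imaged as the viability read-out.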
# [2] = tested on: HEK293; assay: as above; conditions: Five cell lines viability, CellTiter-Glo ATP luminescence, 48-72 h; max response: active compounds read low
# Procedure, shortened: as §1
# [3] = tested on: HaCat; assay: as above; conditions: Five cell lines viability, CellTiter-Glo ATP luminescence, 48-72 h; max response: active compounds read low
# Procedure, shortened: as §1
# [4] = tested on: KB-3-1; assay: as above; conditions: Five cell lines viability, CellTiter-Glo ATP luminescence, 48-72 h; max response: active compounds read low
# Procedure, shortened: as §1
# [5] = tested on: NIH3T3; assay: as above; conditions: Five cell lines viability, CellTiter-Glo ATP luminescence, 48-72 h; max response: active compounds read low
# Procedure, shortened: as §1
# [6] = tested on: HEK293T; assay: qHTS assay to identify novel small-molecules to repurpose for Merkel cell carcinoma treatment (AID 1296009); conditions: MCC and control cell lines, CellTiter-Glo viability, 72 h; at 44.8 µM (top of the series) unless noted
# Procedure, shortened: (§2)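 Viability readout: ATP luminescence (CellTiter-Glo) after 72 hr drug exposure at 37 degree celsius. Dose-response format was 8 points for NPC and 11 points for MIPE; data normalized to in-plate controls.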
# [7] = tested on: HACAT; assay: as above; conditions: MCC and control cell lines, CellTiter-Glo viability, 72 h
# Procedure, shortened: as §2
# [8] = at 44.8 µM (top of the series) unless noted
# Note: nearly all actives have a fitted effect of over 60% in size.
compound,measurement,setting,value
CCCCCOC(=O)Nc1nc(=O)n([C@@H]2O[C@H](C)[C@@H](O)C2O)cc1F (stereo partly drawn),max response,[1],0.279%
same,max response,[2],-5.3%
same,max response,[3],-7.75%
same,max response,[4],-1.34%
same,max response,[5],2.26%
CCOc1ccccc1N=Nc1c(C)[nH]n(-c2nc(-c3ccccc3)cs2)c1=O,max response,[1],-16.1%
same,max response,[2],-20.4%
same,max response,[3],-4.82%
same,max response,[4],-0.405%
same,max response,[5],-3.32%
CCCCOCCOc1nc(-c2ccc(C(=O)O)c(F)c2)sc1C,max response,[1],-34.6%
same,max response,[2],-11.4%
same,max response,[3],-22%
same,max response,[4],-5.21%
same,max response,[5],-20.6%
COc1cc(Nc2nc3ccccc3nc2NS(=O)(=O)c2ccc(NC(=O)c3ccc(C)c(OC)c3)cc2)cc(OC)c1,max response,[1],-27.1% and -5.83%
same,outcome,[2],inactive
same,max response,[3],-23.6% and -15%
same,max response,[4],6.27%
same,outcome,[4],inactive
same,max response,[5],-5.22%
same,outcome,[5],inactive
same,outcome,[6],inactive
CC1(COc2ccc3c(c2)ncn3-c2ccc3cccc(N4CCC(N)CC4)c3n2)COC1,Potency,[1],11.6 µM (active)
same,Potency,[2],7.43 µM (active) and 8.2 µM (active)
same,Potency,[3],20.6 µM (active)
same,Potency,[4],5.9 µM (active)
same,Potency,[5],2.96 µM (active)
CCOC(=O)N1c2ccc(C(F)(F)F)cc2[C@@H](N(Cc2cc(C(F)(F)F)cc(C(F)(F)F)c2)C(=O)OC)C[C@H]1CC,Potency,[1],14.8 µM (active)
same,max response,[2],-0.609%
same,max response,[3],3.49%
same,max response,[4],1.68%
same,outcome,[5],inactive
Cc1nc(NC(=O)N2CCC[C@@H]2C(N)=O)sc1-c1csc(C(C)(C)C)n1,Potency,[1],1.32 µM (active)
same,Potency,[2],2.35 µM (active)
same,Potency,[3],1.87 µM (active)
same,Potency,[4],13.2 µM (active)
same,Potency,[5],4.69 µM (active)
NC[C@H]1O[C@H](O[C@@H]2[C@@H](O)[C@@H](O[C@H]3O[C@H](CO)[C@@H](O)[C@H](N)[C@@H]3O)[C@H](N)C[C@@H]2N)[C@H](O)[C@@H](O)[C@H]1O,max response,[1],-1.7%
same,max response,[2],-2.16%
same,max response,[3],-1.4%
same,max response,[4],4.43%
same,max response,[5],-1.04%
O=C(CO)N1CCC(c2[nH]nc(-c3ccc(Cl)cc3)c2-c2ccncn2)CC1,max response,[1],0.635% and -7.11%
same,max response,[2],-13.1% and -1.15%
same,max response,[3],-4.95%
same,max response,[4],6.51%
same,outcome,[4],inactive
C[C@@]1(c2cc(-c3cncnc3)c(F)cc2F)CCSC(N)=N1,max response,[1],3.38% and -17.5%
same,max response,[2],1.85% and -22.9%
same,max response,[3],-8.12% and -24.8%
same,max response,[4],-3.27%
same,outcome,[4],inactive
same,max response,[5],-1.07%
same,outcome,[5],inactive
CCOC(=O)[C@@H](N)CCC(=O)N[C@@H](CSCc1ccccc1)C(=O)N[C@@H](C(=O)OCC)c1ccccc1,outcome,[1],inactive
same,max response,[2],-7.26%
same,outcome,[3],inactive
same,max response,[4],-0.167%
same,max response,[5],1.31%
same,outcome,[7]; [8],inactive
NCC1CCC(C(=O)O)CC1 (stereo not drawn),max response,[1],-3.04%
same,max response,[2],2.93%
same,outcome,[3],inactive
same,max response,[4],7.37% and 2.9%
same,max response,[5],-3.72%
same,outcome,[7]; [8],inactive
CN(CC=CC#CC(C)(C)C)Cc1cccc2ccccc12,max response,[1],1.65%
same,outcome,[2],inactive
same,outcome,[3],inactive
same,max response,[4],4.31%
same,max response,[5],-1.72%
same,outcome,[7]; [8],inactive
same,outcome,[6],inactive
CC(C)(CO)[C@@H](O)C(=O)NCCC(=O)O,max response,[1],0.71%
same,outcome,[2],inactive
same,outcome,[3],inactive
same,max response,[4],1.6% and 8.68%
same,max response,[5],-2.4%
same,outcome,[7]; [8],inactive
same,outcome,[6],inactive
CC(=O)N1CCN(c2ccc(OCc3nn(C)c(C)c3-c3cccc4c(CCCOc5cc(C)c(Cl)c(C)c5)c(C(=O)O)n(Cc5cccnc5)c34)cc2)CC1,max response,[1],4.49%
same,outcome,[2],inactive; activator
same,outcome,[3],inactive
same,max response,[4],1.85%
same,outcome,[5],inactive
same,outcome,[7]; [8],inactive
same,outcome,[6],inactive; activator
O=C(NCCCCN1CCOCC1)c1cc2ccccc2o1,max response,[1],-1.43%
same,max response,[2],-14.9%
same,outcome,[3],inactive
same,outcome,[4],inactive
same,max response,[5],3.06%
same,outcome,[7]; [8],inactive
Cc1c(C(=O)Nc2ccc(N3C[C@@H](C)O[C@@H](C)C3)nc2)cccc1-c1ccc(OC(F)(F)F)cc1,max response,[1],-6.66%
same,Potency,[2],5.26 µM (active)
same,Potency,[3],9.35 µM (active)
same,max response,[4],-8.91%
same,Potency,[5],20.9 µM (active)
COc1cc2ncn(-c3cc(OCc4ccccc4S(C)(=O)=O)c(C#N)s3)c2cc1OC,max response,[1],0.002%
same,max response,[2],-13.3%
same,outcome,[3],inactive
same,max response,[4],-2.12%
same,max response,[5],-0.819%
same,outcome,[7]; [8],inactive
CC1(C)[C@H]2CC[C@]3(C)[C@@H](C(=O)C=C4[C@@H]5C[C@@](C)(C(=O)O)CC[C@]5(C)CC[C@]43C)[C@@]2(C)CC[C@@H]1O,outcome,[1],inactive
same,max response,[2],-1.55%
same,outcome,[3],inactive
same,max response,[4],1.07%
same,max response,[5],-8.32%
same,outcome,[7]; [8],inactive
CC[C@H](C)C(=O)O[C@H]1C[C@H](O)C=C2C=C[C@H](C)[C@H](CC[C@@H](O)C[C@@H](O)CC(=O)O)[C@H]21,max response,[1],-6.33%
same,max response,[2],0.44%
same,max response,[3],-9.82%
same,max response,[4],7.09% and -6.87%
same,max response,[5],-3.34%
O=C1C(c2c(O)[nH]c3ccccc23)=Nc2ccccc21,outcome,[1],inactive
same,max response,[2],-1.42%
same,outcome,[3],inactive
same,outcome,[4],inactive
same,max response,[5],2.3%
same,outcome,[5],inactive
same,outcome,[7]; at 17.4 µM (top of the series),inactive
same,outcome,[7]; at 44.8 µM (top of the series),inactive
COc1ccc(-c2cc(=O)c3c(O)cc(O[C@@H]4O[C@H](CO[C@@H]5O[C@@H](C)[C@H](O)[C@@H](O)[C@@H]5O)[C@@H](O)[C@H](O)[C@@H]4O)cc3o2)cc1O,max response,[1],-4.94%
same,outcome,[2],inactive
same,outcome,[3],inactive
same,max response,[4],-0.879%
same,outcome,[5],inactive
same,outcome,[7]; [8],inactive
same,outcome,[6],inactive
C[C@]12CC[C@@H]3c4ccc(O)cc4CC[C@H]3[C@H]1[C@@H](O)[C@@H](O)[C@H]2O,max response,[1],0.316%
same,outcome,[2],inactive
same,outcome,[3],inactive
same,outcome,[4],inactive
same,outcome,[5],inactive
same,outcome,[7]; [8],inactive
same,outcome,[6],inactive
O=C(O)C1=NC(C(=O)O)CC(C=CN2c3cc(O)c(OC4OC(CO)C(O)C(O)C4O)cc3CC2C(=O)O)=C1 (stereo not drawn),outcome,[1],inactive
same,outcome,[2],inactive
same,outcome,[3],inactive
same,max response,[4],2.69%
same,max response,[5],3.64%
same,outcome,[7]; [8],inactive
same,outcome,[6],inactive
CC1CNc2c(cccc2S(=O)(=O)N[C@@H](CCCN=C(N)N)C(=O)N2CC[C@@H](C)C[C@@H]2C(=O)O)C1 (stereo partly drawn),outcome,[1],inactive
same,outcome,[2],inactive
same,outcome,[3],inactive
same,max response,[4],9.69%
same,max response,[5],-2.95%
same,outcome,[7]; [8],inactive
same,outcome,[6],inactive
CN(C)CCN(Cc1ccc(Cl)cc1)c1ccccn1,max response,[1],4.38%
same,max response,[2],-16.3%
same,outcome,[3],inactive
same,max response,[4],-16.5% and 0.769%
same,max response,[5],-1.04%
same,outcome,[7]; [8],inactive
Cc1cc(NC(=O)Nc2ccc(N(C)C)cc2)c2cc(F)cc(F)c2n1,outcome,[1],inactive
same,Potency,[2],14.8 µM (active)
same,outcome,[3],inactive
same,outcome,[4],inactive
same,outcome,[5],inactive
same,outcome,[7]; [8],inactive
O=C(O)CCC=CCC[C@@H]1[C@H](N2CCCCC2)[C@@H](O)C[C@@H]1OCc1ccc(-c2ccccc2)cc1,outcome,[1],inactive
same,max response,[2],-1.41%
same,outcome,[3],inactive
same,outcome,[4],inactive
same,max response,[5],3.59%
same,outcome,[7]; [8],inactive
O=C(Nc1ccccc1)Nc1ccc(-c2ccc(C(=O)[C@H]3CCC[C@H]3C(=O)O)cc2)cc1,outcome,[1],inactive
same,max response,[2],-0.566%
same,outcome,[3],inactive
same,max response,[4],9.29%
same,max response,[5],3.03%
same,outcome,[7]; [8],inactive
CN1CCC(COc2cnc(-c3cccc(Cn4nc(-c5cccc(C#N)c5)ccc4=O)c3)nc2)CC1,outcome,[1],inactive
same,outcome,[2],inactive
same,outcome,[3],inactive
same,max response,[4],-7.63%
same,Potency,[5],16.4 µM (active)
same,max response,[5],-5.81%
same,outcome,[7]; [8],inactive
same,outcome,[6],inactive
CC1C(=O)OC2C(O)C34C5CC(C(C)(C)C)C36C(OC(=O)C6O)OC4(C(=O)O5)C12O (stereo not drawn),outcome,[1],inactive
same,max response,[2],-2.56%
same,outcome,[3],inactive
same,outcome,[4],inactive
same,max response,[5],-22.7%
same,outcome,[7]; [8],inactive
N[C@@H](CC(=O)N1CCn2c(nnc2C(F)(F)F)C1)Cc1cc(F)c(F)cc1F,max response,[1],-4.16%
same,max response,[2],1.14%
same,outcome,[3],inactive
same,max response,[4],-6.59%
same,max response,[5],-2.27%
same,outcome,[7]; [8],inactive
Nc1[nH]nc2nnc(-c3c(-c4ccccc4)nn4ccccc34)cc12,outcome,[1],inactive
same,max response,[2],2.02% and -4.98%
same,outcome,[3],inactive
same,outcome,[4],inactive
same,outcome,[5],inactive
same,outcome,[7]; [8],inactive
CCCCCCCCCCCCCCCC(=O)O[C@H]1[C@@H](O)[C@@H](O)[C@@H]([C@H](NC(=O)[C@@H]2C[C@@H](CCC)CN2C)[C@H](C)Cl)O[C@@H]1SC,outcome,[1],inactive
same,max response,[2],-29.9%
same,outcome,[3],inactive
same,outcome,[4],inactive
same,outcome,[5],inactive
same,outcome,[7]; [8],inactive
